ChEMBL document CHEMBL1157539, “Thousands of chemical starting points for antimalarial lead identification” (Nature, 2010)

These compounds were tested on Plasmodium falciparum (assay: GSK_TCMDC: Inhibition of Plasmodium falciparum 3D7 in whole red blood cells, using parasite LDH activity as an index of growth. Test compounds present at 2uM).
Type: functional
Compound `CC(=O)Nc1ccc2[nH]cc(C3CCN(CCC4CCN(C(=O)/C=C/c5ccc(Cl)c(Cl)c5)CC4)CC3)c2n1` has an Inhibition of 100%. `CC(C)(C)NS(=O)(=O)c1cc(C(=O)N2CCC(CCN3CCC(O)(c4cccc(C(F)(F)F)c4)CC3)(c3cccc(F)c3)CC2)c(Cl)cc1F` was tested, and the Inhibition was 88%. For `COc1ccc(-n2ccnc2SCC(=O)Nc2cccc(C(F)(F)F)c2)c(OC)c1`, the Inhibition was 98%. With `Br.Cn1c(=N)n(CC(=O)OCc2ccc(OCc3ccccc3)cc2)c2ccccc21` the Inhibition was 100%. Compound `Br.CC1(C)NC(N)=NC(=N)N1OCCCc1c(Cl)cccc1Cl` has an Inhibition of 95%. `Cc1cccn2c(=O)c3cc(C(=O)NC(C)c4ccccc4)c(=N)n(CCN4CCOCC4)c3nc12` (centres undefined) showed an Inhibition of 100%. In the case of `O=C(CCCc1ccccc1)Nc1cccc(N2CCC(N3CCN(c4ccccc4O)CC3)CC2)c1`, the Inhibition is reported as 98%. In the case of `CN(C)CC(O)COc1ccc(Nc2ncc([N+](=O)[O-])c(Nc3ccccc3O)n2)cc1.O=C(O)C(F)(F)F` (centres undefined), the Inhibition is reported as 100%. `O=C(/C=C/c1ccc(Cl)cc1)NCCCCCN1CCN(C(=O)C=Cc2ccc(Cl)c(Cl)c2)CC1.O=C(O)C(F)(F)F` showed an Inhibition of 92%. `COc1ccc2c(=NN=Cc3ccc(OC)c4ccccc34)cc(C)[nH]c2c1` showed an Inhibition of 100%. `O=C(Nc1ccc2ccccc2c1)N(CCCn1ccnc1)Cc1csc(-c2ccc(CNCc3ccccc3)cc2)n1.O=C(O)C(F)(F)F` was tested, and the Inhibition was 99%. In the case of `C(=N\Nc1nccc2sc(-c3cccnc3)cc12)/c1ccncc1`, the Inhibition is reported as 100%. In the case of `N#Cc1ccc(S(=O)(=O)N2C(c3cccc([N+](=O)[O-])c3)C(C(=O)c3ccccc3)N(C3CCCCC3)C2c2cccc([N+](=O)[O-])c2)cc1` (centres undefined), the Inhibition is reported as 83%. Work on `CCCc1nc2c(N3CC(NC(=O)/C=C/c4ccccc4)C3)cccc2n1C1CC1` yielded an Inhibition of 83%. Work on `N=C(N)Nc1nc(-c2ccc(NCc3ccc(CNc4cccc(-c5csc(NC(=N)N)n5)c4)cc3)cc2)cs1` yielded an Inhibition of 100%. With `Cc1cc(NC(=O)Nc2ccc(C(C)C)cc2)c2ccccc2n1.Cl` the Inhibition was 99%. `Cc1cccc2nc(-c3cccc(-c4ccc(NC(=O)C(C)(C)c5ccccn5)cc4)c3)[nH]c12` was tested, and the Inhibition was 97%. Work on `COC(=O)c1cccc(CNCc2ccc(-c3ccc(-c4nc5cc(C(F)(F)F)ccc5[nH]4)s3)cc2)c1.O=C(O)C(F)(F)F` yielded an Inhibition of 100%. For `CN1CCN(CCCN(Cc2csc(-c3ccc(CNCc4ccccc4)cc3)n2)C(=O)Nc2cc(Cl)cc(Cl)c2)CC1.O=C(O)C(F)(F)F`, the Inhibition was 100%. For `COc1ccc(-c2ccc(NC(=O)c3ccc(C#N)cc3)cc2)cc1CN1CCC(O)CC1.O=C(O)C(F)(F)F`, the Inhibition was 94%. Compound `Nc1nccc2ccc(-c3ccc(NC(=O)Nc4cc(C(F)(F)F)ccc4F)cc3)cc12.O=C(O)C(F)(F)F` has an Inhibition of 100%. For `N#Cc1cccc(C(=O)Nc2cccc(-c3cccc(CN4CCNCC4)c3)c2)c1.O=C(O)C(F)(F)F`, the Inhibition was 89%. `CC(C)NC(=O)c1cccc(-c2cccc(OCCN3CCSCC3c3ccccc3)c2)c1` (centres undefined) was tested, and the Inhibition was 89%. Compound `COc1ccc(Br)cc1/C=C/C(=O)Nc1cccc(C2CCN(C)CC2)c1.O=CO` has an Inhibition of 95%. `CN(C)CCOc1ccc2c(=O)cc(CCc3cccc(F)c3F)n(CC(=O)N(C)Cc3ccc(-c4ccc(C(F)(F)F)cc4)cc3)c2c1.O=C(O)C(O)C(O)C(=O)O` was tested, and the Inhibition was 90%. Compound `O=C(Nc1cccc(C(F)(F)F)c1)c1cccc(S(=O)(=O)NC2CCCN(CC3CCCCC3)C2)c1.O=C(O)C(F)(F)F` (centres undefined) has an Inhibition of 97%. With `COc1cc(Cc2cnc(N)nc2N)cc(OC)c1OCCNC(=O)[C@@H](N)CCC(=O)O.Cl` the Inhibition was 96%. Compound `COc1cc2ncnc(Nc3ccc4nc(Cc5ccccc5)[nH]c4c3)c2cc1OC.Cl` has an Inhibition of 87%. `O=C(NCCc1cccc(Cl)c1Cl)c1ccc(N2CCN(c3ccncc3)CC2)nc1.O=C(O)C(F)(F)F` gave an Inhibition of 100%. `COc1ccc2nccc([C@@H](O)CN3C4CCC3CC(NCc3ccc5c(n3)NC(=O)CS5)C4)c2n1.Cl` (some centres undefined) showed an Inhibition of 99%. `Cc1ccc(NC(=O)c2cccc(CN3CCCN(Cc4cccc(O)c4)CC3)c2)cc1C.O=C(O)C(F)(F)F` showed an Inhibition of 95%. Work on `O=C(/C=C/c1ccc(Cl)c(Cl)c1)NCCCCCN1CCC(C(=O)Nc2ccc(F)c(Cl)c2)CC1` yielded an Inhibition of 100%. For `O=C(Nc1ccc2c(c1)CCN2C1CCN(Cc2ccc(C(F)(F)F)cc2F)C1)c1ccco1` (centres undefined), the Inhibition was 91%. In the case of `Cc1cc(NC(=O)c2ccco2)ccc1OC1CCN(Cc2ccc(C#N)cc2)CC1.O=C(O)C(F)(F)F`, the Inhibition is reported as 92%. For `Cc1cc(NC(=O)c2ccc(S(=O)(=O)N(Cc3ccccc3)C(C)C)cc2)no1`, the Inhibition was 87%. With `COc1ccc2nc3cc(Cl)ccc3c(NCCCCN3CCNCC3)c2c1.Cl` the Inhibition was 100%. `Cc1noc(C)c1-c1ccc2c(Nc3ccc(C#N)cc3)c(C(N)=O)cnc2c1` was tested, and the Inhibition was 97%. `O=C(NC1CC1)c1cnc(N2CCN(Cc3c(F)cccc3Cl)CC2)c(Cl)c1.O=C(O)C(F)(F)F` gave an Inhibition of 93%. `O=C(O)C(F)(F)F.O=C1OC2(CCN(Cc3cccc(-c4ncc[nH]4)c3)CC2)CN1CCNCc1ccccc1` gave an Inhibition of 94%.
